About 7,900 targets were measured; listed, in parts, are those with a hit and a random draw of the rest. About 0.6% of all pairs of compound and target were hits.
What was measured:
Assay in all cases: log2 fold change, soluble protein after heating vs DMSO (PISA); higher = thermal stabilisation; K562 cells, 10 uM, 30 min; active = over 0.2 and 3.5 SD of the protein, either way, in both replicates (recomputed)
[1] = compound: C1COCCN1CCN2C3=CC=CC=C3N=C2NC(=O)C4=CC(=CC=C4)[N+](=O)[O-] [IRAK-1-4 Inhibitor I]
Summary of the method: (§1)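 K562 cells at 2×10^6 cells/mL were treated with 10 μM compound for 30 min. Aliquots were heated for 3 min across 48°C-58°C, pooled, and extracted in PBS with 0.5% NP-40 at 4°C; soluble protein was the supernatant after 21,000xg for 90 min. Soluble protein was quantified by TMTpro 16plex LC-MS/MS with channel sums equalised, and reported as log2 fold change in thermal stability against DMSO controls, with values from duplicates.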

[2] = compound: C=CC(=O)N1CCC[C@@H](n2nc(-c3ccc(Oc4ccccc4)cc3)c3c(N)ncnc32)C1 [ibrutinib]
Summary of the method: as §1

[3] = compound: CC(=O)c1cnc2ccc(-c3cc(Cl)c(O)c(Cl)c3)nc2c1N[C@H]1CC[C@H](CN(C)C)CC1
Summary of the method: as §1

[4] = compound: CC(C)(C)Cn1c(N)nc2ccc(-c3[nH]c(C(C)(C)C)nc3-c3ccc(F)cc3)nc21 [ralimetinib]
Summary of the method: as §1

[5] = compound: CC(C)(O)CC(=O)NCCn1ccc2ncnc(Nc3ccc(Oc4cccc(C(F)(F)F)c4)c(Cl)c3)c21
Summary of the method: as §1

[6] = compound: CC(C)C1=C2N=C(C=C(N2N=C1)NCC3=CC=CC=C3)NCCCCCCN
Summary of the method: as §1

[7] = compound: CC(C)C[C@@H](C=O)NC(=O)[C@H](CC(C)C)NC(=O)[C@H](CC(C)C)NC(=O)OCc1ccccc1
Summary of the method: as §1

[8] = compound: CC(C)N(C[C@H]1O[C@@H](n2cnc3c(N)ncnc32)[C@H](O)[C@@H]1O)[C@H]1C[C@@H](CCc2nc3cc(C(C)(C)C)ccc3[nH]2)C1 [pinometostat]
Summary of the method: as §1

[9] = compound: CC1=C(C(CC(=O)N1)C2=CC=C(C=C2)C(F)(F)F)C(=O)NC3=C(C=C4C(=C3)C=NN4)F
Summary of the method: as §1

[10] = compound: CC1=C(C2=C(C=C1)C(=O)C3=CC=CC=C3N2CCCN)C
Summary of the method: as §1

[11] = compound: CC1=C(C=C(C=C1)NC(=O)C2=CC(=CC=C2)C(C)(C)C#N)NC3=CC4=C(C=C3)N=CN(C4=O)C
Summary of the method: as §1

[12] = compound: CC1=C(C=C(C=C1)NC(=O)C2=CC(=CC=C2)N(C)C)NC(=O)C3=CC=C(C=C3)O
Summary of the method: as §1

[13] = compound: CC1=CC=C(C=C1)SC2=C3C=C(SC3=CN=C2)C(=O)N
Summary of the method: as §1

[14] = compound: CC1=NC(=CC=C1)C2=C(N=C(N2)C(C)(C)C)C3=CC4=NC=CN=C4C=C3
Summary of the method: as §1

[15] = compound: CCCCN(Cc1ccc(C(=O)NO)cc1)C(=O)Nc1ccccc1 [Nexturastat A]
Summary of the method: as §1

[16] = compound: CCCS(=O)(=O)Nc1ccc(F)c(C(=O)c2c[nH]c3ncc(-c4ccc(Cl)cc4)cc23)c1F [vemurafenib]
Summary of the method: as §1

[17] = compound: CCCS(=O)(=O)Nc1ccc(F)c(C(=O)c2c[nH]c3ncc(Cl)cc23)c1F
Summary of the method: as §1

[18] = compound: CCCc1cc(C)[nH]c(=O)c1CNC(=O)c1cc(-c2ccnc(N3CCN(C)CC3)c2)cc2c1cnn2C(C)C
Summary of the method: as §1

[19] = compound: CCN(CC)Cc1ccc2cc(COC(=O)Nc3ccc(C(=O)NO)cc3)ccc2c1 [givinostat]
Summary of the method: as §1

[20] = compound: CCN(CCCOc1ccc2c(Nc3cc(CC(=O)Nc4cccc(F)c4)[nH]n3)ncnc2c1)CCOP(=O)(O)O [barasertib]
Summary of the method: as §1

Measured: log2 fold change

RAP1GDS1 isoform 5 (UniProt P52306)
Sequence of UniProt P52306 (P52306 whole entry, looked up): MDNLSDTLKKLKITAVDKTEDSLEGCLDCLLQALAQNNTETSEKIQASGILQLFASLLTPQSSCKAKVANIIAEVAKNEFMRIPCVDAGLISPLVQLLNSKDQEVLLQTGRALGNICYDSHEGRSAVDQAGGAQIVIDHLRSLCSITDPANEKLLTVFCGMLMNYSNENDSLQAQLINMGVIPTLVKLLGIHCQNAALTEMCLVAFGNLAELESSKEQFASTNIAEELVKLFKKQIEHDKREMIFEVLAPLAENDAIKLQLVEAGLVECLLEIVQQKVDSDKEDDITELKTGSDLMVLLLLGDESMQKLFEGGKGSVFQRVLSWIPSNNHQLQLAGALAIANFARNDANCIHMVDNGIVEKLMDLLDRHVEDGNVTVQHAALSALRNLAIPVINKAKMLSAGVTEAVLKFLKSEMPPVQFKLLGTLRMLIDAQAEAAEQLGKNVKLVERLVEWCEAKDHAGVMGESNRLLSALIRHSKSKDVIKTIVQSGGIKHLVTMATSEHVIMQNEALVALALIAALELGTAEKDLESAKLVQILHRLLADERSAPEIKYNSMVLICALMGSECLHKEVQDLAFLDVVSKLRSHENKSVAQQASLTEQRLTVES
inactive: [1] -0.044 | [2] -0.098 | [3] 0.04 | [4] 0.005 | [5] -0.114 | [7] -0.005 | [8] 0.067 | [9] 0.011 | [10] 0.008 | [11] -0.04 | [12] -0.035 | [13] 0.073 | [14] 0.042 | [15] -0.023 | [16] -0.014 | [17] 0.174 | [18] 0.016 | [19] 0.047 | [20] 0.019
active: [6] -0.277

SKP1 (UniProt P63208)
Sequence of UniProt P63208 (P63208 whole entry, looked up): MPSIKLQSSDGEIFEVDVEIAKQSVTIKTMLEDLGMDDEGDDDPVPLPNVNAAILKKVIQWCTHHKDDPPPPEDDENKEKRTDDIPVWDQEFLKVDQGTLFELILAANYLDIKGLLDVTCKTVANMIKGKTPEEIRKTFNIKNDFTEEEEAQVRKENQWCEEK
inactive: [1] 0.069 | [2] 0.054 | [3] 0.03 | [4] -0.02 | [5] -0.045 | [6] 0.068 | [7] -0.069 | [8] -0.08 | [9] 0.042 | [10] -0.049 | [11] 0.095 | [12] 0.048 | [13] 0.094 | [14] 0.017 | [15] -0.052 | [16] -0.036 | [17] 0.008 | [18] -0.032 | [19] -0.05 | [20] -0.021

RBBP6 (UniProt Q7Z6E9)
Sequence of UniProt Q7Z6E9 (Q7Z6E9 whole entry, looked up): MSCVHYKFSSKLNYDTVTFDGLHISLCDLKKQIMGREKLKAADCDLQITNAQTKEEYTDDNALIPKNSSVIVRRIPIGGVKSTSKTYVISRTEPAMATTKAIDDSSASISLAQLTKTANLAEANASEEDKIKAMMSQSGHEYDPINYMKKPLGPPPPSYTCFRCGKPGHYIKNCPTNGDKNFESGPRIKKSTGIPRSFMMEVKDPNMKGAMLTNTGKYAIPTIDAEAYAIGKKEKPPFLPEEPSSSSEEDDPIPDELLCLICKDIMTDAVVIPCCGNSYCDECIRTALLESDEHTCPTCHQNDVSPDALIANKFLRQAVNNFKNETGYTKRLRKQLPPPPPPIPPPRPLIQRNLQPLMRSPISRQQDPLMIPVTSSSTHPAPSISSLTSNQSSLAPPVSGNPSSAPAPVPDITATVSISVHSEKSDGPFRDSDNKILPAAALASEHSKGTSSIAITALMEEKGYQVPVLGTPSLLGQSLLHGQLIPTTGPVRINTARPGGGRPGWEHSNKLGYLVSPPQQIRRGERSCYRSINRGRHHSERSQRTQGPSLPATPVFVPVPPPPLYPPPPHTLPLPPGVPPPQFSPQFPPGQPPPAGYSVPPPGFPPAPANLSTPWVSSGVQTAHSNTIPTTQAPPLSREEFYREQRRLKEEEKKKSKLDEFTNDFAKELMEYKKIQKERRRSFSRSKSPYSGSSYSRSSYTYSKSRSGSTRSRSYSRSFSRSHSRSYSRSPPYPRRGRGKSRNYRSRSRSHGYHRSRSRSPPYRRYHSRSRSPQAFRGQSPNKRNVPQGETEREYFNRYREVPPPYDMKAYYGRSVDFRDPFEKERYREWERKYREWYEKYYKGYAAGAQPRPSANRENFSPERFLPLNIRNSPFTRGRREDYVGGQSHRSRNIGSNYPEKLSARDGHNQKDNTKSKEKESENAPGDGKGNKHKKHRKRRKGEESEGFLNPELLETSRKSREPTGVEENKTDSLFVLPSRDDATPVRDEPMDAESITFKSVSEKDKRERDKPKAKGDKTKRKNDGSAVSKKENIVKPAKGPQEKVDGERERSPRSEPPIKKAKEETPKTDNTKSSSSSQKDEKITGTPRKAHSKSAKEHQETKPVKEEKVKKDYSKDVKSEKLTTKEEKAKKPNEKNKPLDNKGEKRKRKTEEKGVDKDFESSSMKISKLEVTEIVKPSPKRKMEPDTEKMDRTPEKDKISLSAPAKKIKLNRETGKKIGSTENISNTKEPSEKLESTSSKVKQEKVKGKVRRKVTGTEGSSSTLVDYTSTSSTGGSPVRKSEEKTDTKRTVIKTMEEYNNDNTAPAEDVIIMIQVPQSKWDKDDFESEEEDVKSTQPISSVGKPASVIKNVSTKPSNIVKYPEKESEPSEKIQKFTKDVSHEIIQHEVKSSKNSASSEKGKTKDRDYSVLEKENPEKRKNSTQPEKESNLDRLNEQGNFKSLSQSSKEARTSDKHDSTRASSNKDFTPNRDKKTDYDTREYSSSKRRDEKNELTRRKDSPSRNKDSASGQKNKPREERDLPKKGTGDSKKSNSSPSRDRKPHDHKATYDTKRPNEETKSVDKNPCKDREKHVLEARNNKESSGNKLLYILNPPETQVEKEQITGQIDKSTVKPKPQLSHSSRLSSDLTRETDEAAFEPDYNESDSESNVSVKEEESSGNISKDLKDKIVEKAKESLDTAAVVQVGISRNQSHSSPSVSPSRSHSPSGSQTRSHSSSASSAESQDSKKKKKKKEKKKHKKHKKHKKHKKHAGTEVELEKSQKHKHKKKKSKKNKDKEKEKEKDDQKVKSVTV
inactive: [1] -0.099 | [2] -0.082 | [3] -0.114 | [4] 0.02 | [5] 0.044 | [6] -0.089 | [7] -0.023 | [8] -0.078 | [9] -0.021 | [10] -0.022 | [11] -0.108 | [12] 0.119 | [13] 0.03 | [14] 0.127 | [15] -0.051 | [16] 0.008 | [17] 0.068 | [18] -0.023 | [19] 0.043 | [20] -0.018

RUFY1 (UniProt Q96T51)
Sequence of UniProt Q96T51 (Q96T51 whole entry, looked up): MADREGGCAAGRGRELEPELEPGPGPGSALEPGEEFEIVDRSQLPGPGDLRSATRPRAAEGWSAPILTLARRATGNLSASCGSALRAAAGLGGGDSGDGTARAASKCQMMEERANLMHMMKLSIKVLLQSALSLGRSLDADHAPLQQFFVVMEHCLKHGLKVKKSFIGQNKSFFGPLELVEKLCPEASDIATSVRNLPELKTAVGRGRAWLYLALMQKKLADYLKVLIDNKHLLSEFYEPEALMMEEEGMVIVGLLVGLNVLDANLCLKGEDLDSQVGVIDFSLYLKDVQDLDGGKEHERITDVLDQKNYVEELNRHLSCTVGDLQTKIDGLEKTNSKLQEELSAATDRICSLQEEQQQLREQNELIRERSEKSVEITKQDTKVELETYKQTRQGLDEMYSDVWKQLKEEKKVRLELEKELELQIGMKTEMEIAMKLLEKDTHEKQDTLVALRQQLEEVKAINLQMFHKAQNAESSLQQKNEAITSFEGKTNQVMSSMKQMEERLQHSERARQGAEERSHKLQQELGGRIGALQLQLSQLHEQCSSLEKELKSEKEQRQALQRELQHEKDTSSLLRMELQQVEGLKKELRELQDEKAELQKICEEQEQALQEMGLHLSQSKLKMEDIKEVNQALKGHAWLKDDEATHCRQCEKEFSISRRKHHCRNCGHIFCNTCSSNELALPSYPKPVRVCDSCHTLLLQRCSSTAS
inactive: [1] -0.019 | [2] -0.002 | [3] 0.101 | [4] 0.034 | [5] -0.092 | [6] -0.182 | [7] 0.011 | [8] 0.083 | [9] -0.003 | [10] -0.014 | [11] 0.013 | [12] -0.011 | [13] -0.022 | [14] -0.035 | [15] 0.063 | [16] 0.043 | [17] 0.059 | [18] 0.029 | [19] 0.031 | [20] 0.027

SHCBP1 (UniProt Q8NEM2)
Sequence of UniProt Q8NEM2 (Q8NEM2 whole entry, looked up): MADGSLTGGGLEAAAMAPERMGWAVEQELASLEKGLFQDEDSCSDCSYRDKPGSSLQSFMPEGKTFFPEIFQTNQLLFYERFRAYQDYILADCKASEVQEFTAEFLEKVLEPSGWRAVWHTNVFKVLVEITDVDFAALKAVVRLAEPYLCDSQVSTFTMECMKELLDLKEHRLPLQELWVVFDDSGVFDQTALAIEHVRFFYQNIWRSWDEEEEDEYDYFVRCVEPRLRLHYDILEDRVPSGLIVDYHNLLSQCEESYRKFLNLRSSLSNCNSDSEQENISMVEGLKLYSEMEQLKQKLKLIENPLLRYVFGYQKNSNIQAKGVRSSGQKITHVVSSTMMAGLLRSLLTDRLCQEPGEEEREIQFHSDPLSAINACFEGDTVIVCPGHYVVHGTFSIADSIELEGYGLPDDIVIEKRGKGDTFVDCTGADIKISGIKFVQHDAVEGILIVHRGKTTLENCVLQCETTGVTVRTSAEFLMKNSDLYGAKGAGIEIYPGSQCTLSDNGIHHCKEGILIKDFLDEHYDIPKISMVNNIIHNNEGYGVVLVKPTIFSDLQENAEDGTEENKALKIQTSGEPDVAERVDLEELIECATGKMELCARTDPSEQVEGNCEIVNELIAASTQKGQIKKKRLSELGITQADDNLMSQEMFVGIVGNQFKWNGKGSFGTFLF
inactive: [1] -0.11 | [2] -0.072 | [3] -0.013 | [4] 0.025 | [5] -0.121 | [7] 0.012 | [8] 0.066 | [9] 0.074 | [10] 0.02 | [11] 0 | [12] -0.032 | [13] 0 | [14] 0.07 | [15] 0.047 | [16] 0.102 | [17] 0.027 | [18] -0.014 | [19] 0.018 | [20] 0.117
active: [6] -0.516

RALY (UniProt Q9UKM9)
Sequence of UniProt Q9UKM9 (Q9UKM9 whole entry, looked up): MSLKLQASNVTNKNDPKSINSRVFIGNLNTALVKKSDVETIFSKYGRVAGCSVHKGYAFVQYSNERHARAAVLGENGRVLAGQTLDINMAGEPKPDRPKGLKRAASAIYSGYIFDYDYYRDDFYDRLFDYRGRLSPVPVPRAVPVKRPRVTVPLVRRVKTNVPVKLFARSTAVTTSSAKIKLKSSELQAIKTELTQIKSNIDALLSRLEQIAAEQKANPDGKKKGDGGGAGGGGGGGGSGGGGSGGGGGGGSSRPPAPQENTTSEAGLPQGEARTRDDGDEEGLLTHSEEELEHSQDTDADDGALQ
inactive: [1] -0.315 | [2] 0.001 | [3] -0.21 | [4] -0.029 | [5] 0.055 | [6] -0.101 | [7] 0.083 | [8] 0.129 | [9] 0.068 | [10] -0.311 | [11] 0.091 | [12] -0.021 | [13] -0.05 | [14] 0.105 | [15] 0.358 | [16] -0.056 | [17] 0.187 | [18] 0.005 | [19] 0.209 | [20] -0.138

RELA (UniProt Q04206)
inactive: [1] -0.011 | [2] -0.002 | [3] 0.022 | [4] 0.025 | [5] 0 | [6] -0.018 | [7] 0.031 | [8] 0.003 | [9] -0.022 | [10] -0.054 | [11] 0.013 | [12] 0 | [13] 0.016 | [14] 0.014 | [15] 0.028 | [16] 0.014 | [17] 0.067 | [18] 0.021 | [19] 0.015 | [20] 0.013

RCC1 isoform 2 (UniProt P18754)
Sequence of UniProt P18754 (P18754 whole entry, looked up): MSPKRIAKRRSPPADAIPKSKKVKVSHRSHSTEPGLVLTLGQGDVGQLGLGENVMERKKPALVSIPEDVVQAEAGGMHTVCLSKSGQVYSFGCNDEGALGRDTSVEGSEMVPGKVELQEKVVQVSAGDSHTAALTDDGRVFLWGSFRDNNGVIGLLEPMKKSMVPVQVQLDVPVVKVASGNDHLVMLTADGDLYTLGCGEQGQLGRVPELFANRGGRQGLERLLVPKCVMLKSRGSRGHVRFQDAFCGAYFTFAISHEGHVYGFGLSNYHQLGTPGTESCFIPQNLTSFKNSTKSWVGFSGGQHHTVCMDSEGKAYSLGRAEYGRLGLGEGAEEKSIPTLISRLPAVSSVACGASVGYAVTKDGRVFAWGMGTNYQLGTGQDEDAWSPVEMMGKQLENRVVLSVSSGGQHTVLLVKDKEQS
inactive: [1] -0.026 | [2] -0.04 | [3] -0.14 | [4] 0 | [5] -0.16 | [6] -0.094 | [7] 0.041 | [8] 0.023 | [9] -0.08 | [11] 0.197 | [12] -0.129 | [13] 0.073 | [14] 0.055 | [15] -0.027 | [16] 0.13 | [17] 0.104 | [18] 0.111 | [19] 0.087 | [20] 0.053
active: [10] -0.899

— the supplement of paper PMC10849652
